A selection: hits, their analogues and other compounds. The true share with any hit is near 2.9%.
TRPM1 prom inh = inhibitors of MITF-dependent TRPM1 promoter reporter, primary screen, cell-based, SK-MEL-5, single point, luciferase | SK-MEL-5 TRPM1 promoter luciferase, 24 h | inhibition, % at 12.5 µM | actives 0.83% (n = 330,000) | AID 488899, 2010;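 active means mean inhibition across replicates of 60% or more, whatever share of single replicates reaches that level; inconclusive means some that reach 60%, reason not given; inactive means mean inhibition across replicates below 60%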
NSD2 HMT inh = NSD2 histone methyltransferase inhibitors, primary screen, biochemical, AlphaScreen, single concentration, set 2; Histone-lysine N-methyltransferase NSD2 (Homo sapiens), O96028; NSD2 peptide methylation, 120 min; inhibition, % at 12.5 µM; actives 0.54% (n = 310,000); AID 743445, 2014; in the data active means inhibition above about 50%
MITF act = activators of MITF-driven TRPM1 promoter reporter, primary screen, cell-based, SK-MEL-5, luciferase, single point | AID 588334, 2011 | actives 0.75% (n = 300,000) | SK-MEL-5 TRPM1-promoter luciferase, 24 h; % of positive control, neutral wells = 0 | activation, % at 12.5 µM;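 active means mean activation of at least 80% with every replicate also reaching 80%; inconclusive means mean reaches 80% but some replicate falls short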;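 further: 0% = neutral control wells and 100% = parthenolide positive control wells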
N-glyco inh = increase of ERlucT glycosylation luciferase signal, primary screen, N-linked glycosylation inhibitor project, D54 ERlucT cells, luminescence, set 2 | actives 0.23% (n = 360,000) | AID 588692, 2011 | D54 ERlucT glycosylation luciferase reporter, 24 h; percent of 100 nM tunicamycin response | reporter increase, % at 12.5 µM;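 active means mean luciferase reporter signal, scaled so untreated is 0 and the glycosylation-blocking control 100, at or above a set limit in every replicate; inconclusive means mean reaches the limit but not every replicate does; inactive means mean below the limit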;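 further: luciferase carries N-glycosylation sites so blocking glycosylation raises the light; 0% = median of neutral control wells and 100% = median of 100 nM tunicamycin wells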
Wnt act = Wnt/beta-catenin pathway activators, primary screen, cell-based, plate reader, single point; Wnt/beta-catenin reporter cell assay, activator; activation, % at 9.35 µM; actives 1.2% (n = 300,000); AID 743398, 2014; in the data active means activation above about 30%, passing the limit was not always enough; inconclusive means no clear call, values can overlap the other calls;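 further: 0% = neutral control wells and 100% = positive control wells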
PfHsp90 set2 = growth inhibition of PfHsp90-expressing yeast, primary screen, antimalarial PfHsp90 inhibitor project, S. cerevisiae, BacTiter-Glo luminescence, single point, set 2. BacTiter-Glo ATP, 48 h; yeast lacking PDR1 and PDR3 efflux regulators. inhibition, % at 9.4 µM. actives 0.32% (n = 310,000). AID 504621, 2011;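 active means every replicate shows inhibition above about 80%, whatever the replicate mean, limit read from the data; inconclusive means mean inhibition reaches the set limit but some replicate falls short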;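 further: 0% = DMSO neutral controls and 100% = 20 µM radicicol positive controls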
Numbers without * were called inactive; ? = inconclusive; · = no result shown.

SMILES | TRPM1 prom inh | NSD2 HMT inh | MITF act | N-glyco inh | Wnt act | PfHsp90 set2
CCOc1ccccc1N=C1SCC(C)N1C(=O)C1CCN(c2ncnc3sc(C)c(C)c23)CC1 (stereo not given) | -6 | 4 | 4 | -5 | -5 | 5
CCOC(=O)c1sc(-c2ccc(Br)cc2)cc1N | -110 | 3 | 114* | -4 | ? | -4
CC(C)N(CC(=O)Nc1ccc(Cl)cc1C(F)(F)F)C(=O)CCl | 10 | 4 | -7 | 34* | -1 | 0
O=S(=O)(c1ccccc1)n1c(CN2CCOCC2)nc2ccccc21 | · | 9 | · | · | · | ·
COc1cccc(CNC(=O)C(Cc2ccccc2)n2cccc2)c1 (stereo not given) | -10 | · | 13 | 1 | 44* | -11
Oc1ccc(Cl)cc1Cc1cc(Cl)ccc1O | 5 | · | -3 | -2 | -4 | 107*
COc1cc(NC(=O)C(C)C)ccc1NC(=O)c1ccco1 | -85 | -4 | 91* | -9 | -2 | -5
O=c1cc(-c2ccccc2)oc2cc(O)ccc12 | -79 | · | 88* | 0 | 4 | -3
C(#Cc1ccccc1)C[N+]1(CC#Cc2ccccc2)CCCCC1 | 44 | -1 | -43 | 2 | -1 | 20
C=CCn1c(SCC(=O)c2[nH]c(C)c(C(=O)OC)c2C)nc2scc(-c3ccc(OC)c(OC)c3)c2c1=O | 105* | 9 | -104 | 23 | -13 | 2
O=C(N/N=C\c1cc2c(cc1[N+](=O)[O-])OCO2)c1cccs1 | -18 | 1 | 11 | -2 | -10 | -17
C1=C(c2cc3ccccc3cn2)CCCC1 | -96 | · | 97* | -3 | 50* | 14
O=C(c1ccc(-c2ccccc2)c(F)c1)C1CCCN(C(=O)c2cncs2)C1 (stereo not given) | -1 | 1 | -7 | -4 | -3 | 89*
CCCCCCCCN1C(=O)[C@@H](CC(=O)NCCCN2CCCC2=O)C[C@@]2(C(=O)OC)C1=C[C@H](C1CCCC1)O[C@@H]2C | · | · | · | · | -4 | ·
CC(C)c1c(C(=O)Nc2ccccc2)c(-c2ccccc2)c(-c2ccc(F)cc2)n1CC[C@@H](O)C[C@@H](O)CC(=O)O | · | · | · | 80* | 5 | ·
N#CCC(=O)N/N=C\c1ccc(OC/C=C/c2ccccc2)cc1 | -120 | -2 | 122* | 0 | 27 | 1
CN(CCO)c1c2c(nc3cc(-c4cccc(F)c4)nn13)CCCC2 | -30 | 10 | · | -9 | 40* | 15
COc1cc(/C=C/C(=O)c2ccccc2)cc(OC)c1OC | · | 16 | · | · | · | ·
CCCCCCCCN1C(=O)[C@@H](CC(=O)NCCc2ccccc2OC)C[C@@]2(C(=O)OC)C1=C[C@H](C1CCCC1)O[C@@H]2C | · | · | · | · | -23 | ·
COc1ccc(/C=C2/SC(=S)N(CCCC(=O)Nc3cccc(O)c3)C2=O)cc1 | 8 | 3 | -7 | 1 | 6 | -14
Fc1ccccc1-c1ccc(/C=N/Nc2nc3ccccc3[nH]2)o1 | -4 | -11 | 13 | -4 | 53* | 27
COC(=O)C1(C(=O)OC)Cc2ccccc2N(S(=O)(=O)c2ccc(C)cc2)C1CC(C)=O (stereo not given) | · | · | · | · | -2 | ·
CCN(CC)CCNC(=O)c1cc(-c2cccnc2)nc2ccc(S(=O)(=O)N3CCC(C)CC3)cc12 | 88* | 21 | -88 | -9 | 1 | 15
Cc1cc(C)n2nc(C(F)(F)F)c(-c3ccccc3)c2n1 | 3 | -4 | -4 | 3 | -1 | 2
CSc1ncccc1-c1nc2ccccc2[nH]1 | -19 | · | 24 | 3 | 17 | 7
SMILES | TRPM1 prom inh | NSD2 HMT inh | MITF act | N-glyco inh | Wnt act | PfHsp90 set2
CCOc1ccc(NC(=O)c2cccnc2C(=O)O)cc1 | -7 | 0 | 13 | 0 | · | 10
O=C1C(Cl)=C(NCc2ccco2)C(=O)c2ccccc21 | 94* | 71* | -93 | -13 | -2 | -8
Cc1ccc(S(=O)(=O)Nc2ccccn2)c(C)c1 | · | -1 | · | 1 | · | ·
Fc1ccc(-c2n[nH]c(=S)n2N=Cc2cccc(OCc3ccccc3)c2)cc1 | · | -3 | · | · | · | ·
O=C(Nn1cnc2ccccc2c1=O)c1c(F)cccc1F | 7 | 0 | -9 | 0 | 44* | 6
COc1cc(C#Cc2c(-c3cncn3C)n(C)c3ccc(-c4cnc(N5CCOCC5)nc4)cc23)cc(OC)c1 | -88 | · | 89* | -9 | 22 | 25
CCc1ccc(C(=O)Nc2ccc3nc(C)ccc3c2)cc1 | -97 | · | 99* | -3 | 10 | 2
COC(=O)C1=C(C)N(Cc2ccccc2)C(=NCc2cccc(Cl)c2)N[C@H]1c1ccccc1 | 11 | · | -12 | -5 | · | -7
CC(=O)Nc1cccc(-n2nnc(SCC(=O)c3ccccc3)n2)c1 | -39 | -4 | · | -1 | 60* | -5
CCOc1ccc(S(=O)(=O)NCCC(=O)NCc2cccnc2)cc1 | -6 | -6 | 4 | 0 | -4 | ·
COC(=O)c1cc(C(=O)OC)cc(-n2c(C)cc(C(=O)COC(=O)CNS(=O)(=O)c3ccc(C)cc3)c2C)c1 | 10 | 2 | -12 | 1 | -3 | -10
O=C(Nc1ccc(-c2cccc(F)c2)cc1)C1CCCN(Cc2ccccn2)C1 (stereo not given) | -14 | -2 | 14 | -4 | 1 | 25
CCOC(=O)Nc1sc2c(c1C#N)CCC(C)C2 (stereo not given) | -88 | -2 | 83* | 0 | · | -62
O=C(O)C(Cc1c[nH]c2ccccc12)N1C(=O)c2ccccc2C1=O (stereo not given) | 7 | 6 | -12 | -2 | 43* | 16
O=C(O)c1ccccc1SCc1cn2cc(Cl)ccc2n1 | 12 | -1 | -6 | -5 | 43* | 6
O=C(Nc1nc(-c2ccccn2)cs1)c1cc(Cl)ccc1[N+](=O)[O-] | 79* | 3 | -78 | -12 | -2 | ·
COc1ccc2cc(CCNC(=O)c3cccs3)c(=O)[nH]c2c1 | -94 | · | 90* | -1 | 51* | -17
CC1(C)CCC(=O)N2CC[C@H]3C[C@H](OC(=O)Nc4ccccc4)C[C@@H]1[C@H]32 | -54 | · | 56 | -3 | 24 | -19
COc1cccc(C(=O)N/N=C(/CCC(=O)O)c2ccccc2)c1 | -8 | -2 | 9 | 1 | 2 | 3
CC(C)(C)C(=O)NCC12C=CC(O1)C1C(=O)N(c3ccccc3)C(=O)C12 (stereo not given) | 6 | 1 | -3 | 2 | -1 | 104*
O=[N+]([O-])c1ccc(CSc2nc3ccccc3o2)cc1 | -93 | 2 | 97* | · | 25 | -14
O=C(N/N=C/c1cc(Cl)c(O)c(Cl)c1)c1cc2c(ccc3ccccc32)o1 | -34 | 37 | 36 | 0 | 3 | 95*
COc1ccccc1C(=O)Nc1ccc(Br)c2cccnc12 | -3 | -4 | · | 2 | -1 | 24
CCOC(=O)C(=O)/C(C#N)=C/Nc1ccccc1 | 2 | 1 | -4 | 2 | -6 | ·

Bioassay records as filed in PubChem BioAssay.
